Hits are enriched below; roughly 2.3% of the tested compounds scored in any of these assays.
Mito fusion yeast: qHTS Assay for Small Molecule Inhibitors of Mitochondrial Division or Activators of Mitochondrial Fusion | Potency, µM (top dose mostly 46.1 µM), without a hit: top-dose growth rescue (activation), usual class: activators | AID 485298, 2010 | S. cerevisiae fusion-defective mutant growth rescue, CellTiterGlo 48 h | actives 0.23% (n = 320,000); further: potency means the concentration at half of the fitted maximal effect; % of control where 0% means no effect; nearly all actives have a fitted effect of over 45% in size
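Yeast fusion mutant, YPEG (non-fermentable carbon), compound, 48 h at 37C non-permissive; CellTiterGlo added, 10 min RT, luminescence read. Rescued growth = division inhibition.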
GRP78 ERSR act: qHTS for Inducers of the Endoplasmic Reticulum Stress Response (ERSR) in Human Glioma: qHTS. Potency, µM, without a hit: at the top dose activation, actives largely listed as activators. U87-MG GRP78 promoter luciferase reporter, 16 h. AID 602332, 2012. actives 0.02% (n = 420,000); further: potency means the concentration at half of the fitted maximal effect; series mostly up to about 76 µM; % of control where 0% means no effect; nearly all actives have a fitted effect of over 35% in size
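Stably transfected U87-MG glioma cells carrying a GRP78-based luciferase sensor; 16 h compound incubation. Luminescence end-point read 10 min after Bright-Glo addition at room temperature.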
Nrf2 activator: qHTS of Nrf2 Activators; Potency, µM (titrated, usually from 46.1 µM), inactives show at the highest dose activation, hits mostly activators; AREc32 ARE-luciferase reporter (MCF7-derived line), luminescence, 24 h; AID 624171, 2012; actives 0.31% (n = 410,000); further: potency means the concentration at half of the fitted maximal effect; % of control where 0% means no effect; nearly all actives have a fitted effect of over 65% in size
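Quantitative high-throughput format: AREc32 reporter cells, 1000 per well, received compound by pin transfer and were incubated 24 hr at 37 deg C, 5% CO2, before Steady-Glo luminescence detection.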
A549 tox: Nrf2 qHTS screen for inhibitors: counterscreen for cytotoxicity | A549 ARE-Fluc cells, CellTiter-Fluor viability, 18-24 h | Potency, µM (doses to about 46 µM), inactives show at the highest dose activity change, negative = cytotoxicity, hits mostly inhibitors | actives 0.16% (n = 390,000) | AID 504648, 2011; further: potency means the concentration at half of the fitted maximal effect; on the % scale 0 is the no-effect control and ±100 the full control effect
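A549 ARE_Fluc cells in 5% FBS OPTI-MEM were exposed to compounds in concentration-response for 18-24 h at 37 deg C. Viability was read by CellTiter-Fluor fluorescence (Ex 405/Em 525) after 30 min, before the luciferase read.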
Nrf2 inh: Nrf2 qHTS screen for inhibitors; actives 2.1% (n = 360,000); Potency, µM (titrated, usually from 46 µM), for inactives: at the top dose activity change, negative = inhibition, most hits filed as inhibitors; A549 ARE-Fluc reporter, luciferase luminescence, 18-24 h; AID 504444, 2011; further: potency means the concentration at half of the fitted maximal effect; on the % scale 0 is the no-effect control and ±100 the full control effect; nearly all actives have a fitted effect of over 60% in size
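A549 ARE_Fluc cells (5000/well, 5% FBS OPTI-MEM) pre-incubated 2 h, then treated with compounds 18-24 h at 37C/5% CO2 in concentration-response. CellTiter-Fluor viability read first; BugLite luciferase luminescence after 15 min at room temperature gives Nrf2 activity.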
miR-21 reporter: qHTS Assay for Modulators of miRNAs and/orActivators of miR-21. HeLa miR-21 FLuc reporter, luciferase, 48 h. Potency, µM (titrated, usually from 38.3 µM), without a hit: at the highest dose activity change, positive = activation, hits mostly activators. 340,000 tested, under 10 active. AID 2288, 2010;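 further: % of control where 0% means no effect; miR-21 action dims this reporter so a rising signal means less miR-21 action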
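Using DMEM plus 10% FBS, HeLa miR-21-FLuc cells are incubated with test compounds (final up to about 40uM) for 48 hours; firefly luciferase signal is then imaged following reagent-mediated lysis.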
Numbers without * were called inactive; [ ] = dose if it differs, or a comment. The call rests on the fitted dose curve; in most records, active means well fitted curve in the direction sought with a large enough effect; inconclusive means small, poorly fitted or top-dose-only effect, or another doubt; inactive means no such curve, though single readings can be large; an effect the other way counts as inactive or inconclusive.

CCOC(=O)c1cc(S(=O)(=O)N2CCOCC2)cn1C was read as Mito fusion yeast -5%, GRP78 ERSR act -5%, Nrf2 activator -1%, A549 tox -8%, Nrf2 inh -6% and miR-21 reporter 1%.
COc1ccc([C@H]2CC(=O)C=C(c3ccccc3-c3ccccc3)C2)cc1 was read as Mito fusion yeast 15%, GRP78 ERSR act -6%, Nrf2 activator -2%, A549 tox 1% and Nrf2 inh -9%.
`Cc1ccc(CCNC(=O)C2CCN(c3nnc(C)c4c(C)n(-c5ccccc5)nc34)CC2)cc1` gave GRP78 ERSR act -3%, Nrf2 activator -1%, A549 tox 3%, Nrf2 inh 0% and miR-21 reporter 3%.
Screening Cc1ccccc1N(C(=O)Cc1c[nH]c2ccccc12)C(C(=O)NC1CCCCC1)c1ccco1 (configuration not stated) returned Mito fusion yeast -3%, GRP78 ERSR act -4%, Nrf2 activator 1%, A549 tox -2%, Nrf2 inh -10% and miR-21 reporter -1%.
`O=c1nc2c(O)cccn2c2c1c(=O)[nH]c1ccccc12` gave Mito fusion yeast -3%, GRP78 ERSR act -2%, Nrf2 activator 5.6µM*, A549 tox -8%, Nrf2 inh 13% and miR-21 reporter -8%.
Screening CS(=O)(=O)c1cc([N+](=O)[O-])c(Sc2nc3ccccc3[nH]2)c([N+](=O)[O-])c1 returned Mito fusion yeast 7%, GRP78 ERSR act -11%, Nrf2 activator inconclusive, A549 tox 23µM* and miR-21 reporter inconclusive.
`N=C(N)SCCc1ccc(CCSC(=N)N)cc1` gave Mito fusion yeast 21µM* and GRP78 ERSR act 1%.
`CCOc1ccc(C(=O)C2CCN(CC(=O)Nc3ccccc3N3CCOCC3)CC2)cc1` gave Mito fusion yeast 24%, GRP78 ERSR act 0%, Nrf2 activator 2%, A549 tox -14%[1.84 µM], Nrf2 inh 12µM* and miR-21 reporter -3%.
For CCC(=O)N1c2ccc(S(=O)(=O)NCCc3ccccc3)cc2CC1C (configuration not stated) the results were Mito fusion yeast -21%, GRP78 ERSR act 2%, Nrf2 activator -1%, A549 tox -9%, Nrf2 inh 23µM* and miR-21 reporter 0%.
O=S(=O)(NCC1CCCO1)c1ccccc1 (configuration not stated) was read as Mito fusion yeast 0%, GRP78 ERSR act -2%, Nrf2 activator -1%, A549 tox -2%, Nrf2 inh 5% and miR-21 reporter 0%.
For Cc1cccc(Cc2c(C)nc3c(C(=O)N4CCN(Cc5ccc6c(c5)OCO6)CC4)cnn3c2C)c1 the results were Mito fusion yeast 8%, GRP78 ERSR act -2%, Nrf2 activator 3%, A549 tox -1%[1.84 µM], Nrf2 inh 18µM* and miR-21 reporter 12%.
For CCOC(=O)c1nc(Nc2ccccc2CC)c2ccccc2n1 the results were Mito fusion yeast 1%, GRP78 ERSR act -6%, Nrf2 activator -1%, A549 tox 4%, Nrf2 inh 23µM* and miR-21 reporter 0%.
Screening CCC1CCCCN1CCNC(=O)CNS(=O)(=O)c1ccc2nc(C)sc2c1 (configuration not stated) returned Mito fusion yeast 1%, GRP78 ERSR act -2%, Nrf2 activator 0%, A549 tox 3%, Nrf2 inh 6% and miR-21 reporter -3%.
For CN1CCN(C(=O)CCCN2C(=O)/C(=C/c3cccc(Br)c3)SC2=S)CC1 the results were Mito fusion yeast 20%, GRP78 ERSR act -8%, Nrf2 activator 13µM*, A549 tox inconclusive, Nrf2 inh inconclusive and miR-21 reporter 20%.
Screening Cc1cccc(OCCSc2nc3ccc(NC(=O)c4cccs4)cc3s2)c1 returned GRP78 ERSR act -3%, Nrf2 activator 1%, A549 tox 1%, Nrf2 inh 23µM* and miR-21 reporter inconclusive.
Screening CCCCC(CC)CNC(=O)CCS(=O)(=O)c1cccc2nsnc12 (configuration not stated) returned Mito fusion yeast 5%, GRP78 ERSR act -1%, Nrf2 activator -1%, A549 tox -9%, Nrf2 inh -20% and miR-21 reporter 1%.
Screening CC(SC1=NCCS1)C(=O)Nc1nnc(-c2ccc(Br)cc2)s1 (configuration not stated) returned Mito fusion yeast 7%, GRP78 ERSR act 0%, Nrf2 activator 8%, A549 tox 7%, Nrf2 inh -20% and miR-21 reporter -36%.
COc1ccc(/C=C/c2ccc3c(Br)ccc(O)c3n2)cc1 was read as Mito fusion yeast -16%, GRP78 ERSR act -2%, Nrf2 activator 3%, A549 tox -8%, Nrf2 inh -5% and miR-21 reporter -21%.
Screening NC(=O)CC(NC(=O)Cc1ccc(Br)cc1)c1ccc(NC2CCCCCC2)c([N+](=O)[O-])c1 (configuration not stated) returned Mito fusion yeast 2%, GRP78 ERSR act -4%, Nrf2 activator -1%, A549 tox inconclusive, Nrf2 inh 23µM* and miR-21 reporter -2%.
CCc1ccc(NS(=O)(=O)c2ccc3[nH]c(=O)[nH]c3c2)cc1 was read as Mito fusion yeast -3%, GRP78 ERSR act -2%, Nrf2 activator 0%, A549 tox -2%, Nrf2 inh -11% and miR-21 reporter -3%.
For O=C(Nc1cccc(S(=O)(=O)N2CCCCC2)c1)c1ccc(Cl)nc1 the results were GRP78 ERSR act -6%, Nrf2 activator 0%, A549 tox -7% and Nrf2 inh 21µM*.
Screening O=C(c1cc(-c2ccco2)on1)N1CCc2ccccc2C1 returned Mito fusion yeast 29%, GRP78 ERSR act 6%, Nrf2 activator 14µM*, A549 tox 3%, Nrf2 inh inconclusive and miR-21 reporter -28%.
CCC(=O)N1N=C(c2ccc(NS(=O)(=O)c3ccc(C)cc3)cc2)CC1c1ccco1 (configuration not stated) was read as GRP78 ERSR act -7%, Nrf2 activator 0%, A549 tox -19% and Nrf2 inh 18µM*.
Screening O=C(c1nc2ccc(Cl)cn2c1CN1CCC[C@H]1CO)N1CCc2ccccc2C1 returned GRP78 ERSR act -1% and Nrf2 activator 4%.
For COC(=O)C1OC1c1cc([N+](=O)[O-])ccc1OC (configuration not stated) the results were GRP78 ERSR act 19%, Nrf2 activator 5%, A549 tox -11% and Nrf2 inh 6%.
